Source: the supplement of paper PMC9694430
Where “and” joins values, the source holds several entries; their conditions need not be identical. Identical values can stand only once. Counter-ions that a name gives are not always drawn.

These compounds were tested on LOC_OS07G07230-cb001 (assay: thermal shift delta Tm vs DMSO control; higher = stronger stabilization (binding)). Conditions: 12.5 µM; protein concentration 2 µM.
Method in brief: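 Heating from 25°C to 95°C at 0.05°C/s, fluorescence was recorded for 19.5 μl wells of 2 μM E. coli-expressed, purified rice kinase domain in 100 mM potassium phosphate pH 7.5, 150 mM NaCl, 10% glycerol and 5 × SYPRO Orange with compound in DMSO. Boltzmann fits gave melting temperatures for this differential scanning fluorimetry assay. The shift reported is the mean of three replicates against the DMSO-only protein.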
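Further: purified Escherichia coli-expressed rice kinase domain construct.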

| Structure (SMILES) | thermal shift delta Tm |
| --- | --- |
| c1cncc(CN2CCC(n3ncc4c(N5CCOCC5)nc(-c5ccc6[nH]ccc6c5)nc43)CC2)c1 | 0.16 °C |
| CCCS(=O)(=O)Nc1ccc(F)c(C(=O)c2c[nH]c3ncc(Cl)cc23)c1F | -0.02 °C |
| COC(=O)N[C@@H](C)CNc1nccc(-c2cn(C(C)C)nc2-c2cc(Cl)cc(NS(C)(=O)=O)c2F)n1 [Encorafenib (LGX818)] | 0.67 °C |
| O=C1c2c(O)cc(O)cc2OC(c2ccc(O)c(O)c2)C1O (stereo not drawn) [Taxifolin (Dihydroquercetin)] | 0.52 °C |
| CCCCCCCCCCCCc1ccc(S(=O)(=O)Nc2nncs2)cc1 | 0.24 °C |
| COc1cc2c(c(OC)c1OC)-c1c(cc3c(c1OC)OCO3)CC(C)C(C)C2 (stereo not drawn) [Schisandrin B (Sch B)] | -0.17 °C |
| CS(=O)(=O)c1ccc(-c2cnc(N)c(C(=O)Nc3ccccc3)n2)cc1 | 0.7 °C |
| CC1Oc2cc(cnc2N)-c2c(nn(C)c2C#N)CN(C)C(=O)c2ccc(F)cc21 (stereo not drawn) | 0.75 °C |
| Cc1ccc2nc(NCCN)c3ncc(C)n3c2c1 | 0.68 °C |
| C[C@@H](N)c1ccc(C(=O)Nc2ccnc3[nH]ccc23)cc1 | -0.1 °C |
| CCn1c(N)c(C(=O)NC)c(=O)c2ccc(C#CC(C)(O)COC)nc21 (stereo not drawn) | -0.09 °C |
| COC(=O)[C@]12CCC(C)(C)C[C@H]1[C@H]1C(=O)C=C3[C@@]4(C)C=C(C#N)C(=O)C(C)(C)[C@@H]4CC[C@@]3(C)[C@]1(C)CC2 [Bardoxolone Methyl] | 0.11 °C |
| COc1cc(Nc2ncc(F)c(Nc3ccc4c(n3)N(COP(=O)(O)O)C(=O)C(C)(C)O4)n2)cc(OC)c1OC [R788 (Fostamatinib) Disodium] | 0.59 °C |
| CC#CC(=O)Nc1ccc2ncnc(Nc3cccc(Br)c3)c2c1 | 0.05 °C |
| Cc1c(C(=O)N2CCOc3ccc(-c4ccc(N)nc4)cc3C2)ccc(S(C)(=O)=O)c1F | 0.23 °C |
| COc1ccc(-c2ccc3c(N4CCOCC4)nc(N4C[C@@H](C)O[C@@H](C)C4)nc3n2)cc1CO | 0.35 °C |
| O=C(Nc1cnn2ccc(N3CCC[C@@H]3c3cc(F)ccc3F)nc12)N1CC[C@H](O)C1 [Larotrectinib (LOXO-101) sulfate] | 0.56 °C |
| O=C(NCCCNc1nc(Nc2cccc(NC(=O)N3CCCC3)c2)ncc1I)c1cccs1 | 0.21 °C |
| Nc1cccc(-c2cc3c(Oc4cccc(O)c4)ncnc3[nH]2)c1 | -0.21 °C |

| Structure (SMILES) | thermal shift delta Tm |
| --- | --- |
| CC(C)(C)NC(=O)c1cncn1C1CCN(c2ccc(-c3nnc(C(F)(F)F)o3)cn2)CC1 | 0.57 °C |
| Nc1nc2cc(-c3ccc4ncc(C(=O)N5CCOCC5)n4c3)ccc2o1 [Serabelisib (INK-1117,MLN-1117,TAK-117)] | 0.61 °C |
| COCCOc1ccc2c(c1)ncn2-c1ccc2cccc(N3CCC(N)CC3)c2n1 | 0.19 °C |
| CC(C)CCN1c2nc(Nc3cc(F)c(O)c(F)c3)ncc2N(C)C(=O)C1C (stereo not drawn) | 0.37 °C |
| O=c1cc(-c2cccc3c2Sc2ccccc2S3)oc(N2CCOCC2)c1 | -0.3 °C |
| N=C(N)NC(=N)NCCc1ccccc1 [Phenformin HCl] | -0.03 °C |
| CC(C)=CC[C@@H](O)C1=CC(=O)c2c(O)ccc(O)c2C1=O [Shikonin] | 0.21 °C |
| CCN(CC)CCNC(=O)c1c(C)[nH]c(/C=C2\C(=O)Nc3ccc(F)cc32)c1C [Sunitinib] | 0.24 °C |
| Nc1ncnc2c1c(-c1cnc3[nH]ccc3c1)nn2C1CCCC1 | 0.21 °C |
| CC(=O)Nc1cccc(-n2c(=O)n(C3CC3)c(=O)c3c(Nc4ccc(I)cc4F)n(C)c(=O)c(C)c32)c1 | -0.16 °C |
| O=C(NC[C@H](O)CO)c1ccncc1Nc1ccc(I)cc1F | 0.62 °C |
| COc1cc2ncnc(Oc3ccc(CC(=O)Nc4cnn(C(C)C)c4)cc3)c2cc1OC | 0.45 °C |
| Nc1cccc(S(=O)(=O)N2CCCN(S(=O)(=O)c3ccc4c(c3)OCCO4)CC2)c1 | 0.56 °C |
| CCN1CCN(Cc2ccc(C(=O)Nc3ccc(C)c(Oc4ccc5c(c4)CC(=O)N5)c3)cc2C(F)(F)F)CC1 | 0.28 °C |
| C=CC(=O)Nc1ccc2ncnc(Nc3ccc(OCc4cccc(F)c4)c(Cl)c3)c2c1 | -0.18 °C |
| Nc1ccc(-c2ccc3ncc4ccc(=O)n(-c5cccc(C(F)(F)F)c5)c4c3c2)cn1 [Torin 2] | 0.3 °C |
| C[C@@H]1CCN(C(=O)CC#N)C[C@@H]1N(C)c1ncnc2[nH]ccc12 | 0.32 °C and -0.21 °C |
| CN1CCCN(C(=O)c2cccc(-c3ccc(/C=C4/C(=O)Nc5ccc(Cl)cc54)o3)c2)CC1 | 0.77 °C |
| C[C@@H](Oc1cc(-c2cnn(C3CCNCC3)c2)cnc1N)c1c(Cl)ccc(F)c1Cl | 0.31 °C |
